Experimental data taken from the supplement of paper PMC13380429.

System: Vero E6 infected with SARS-CoV-2
Test: inhibition of SARS-CoV-2 cytopathic effect; higher = more antiviral protection, active = above 15
Details: 48 h

Measured: inhibition of SARS-CoV-2 cytopathic effect

CC(=O)[C@H]1CC[C@H]2[C@@H]3CC=C4C[C@@H](O)CC[C@]4(C)[C@H]3CC[C@]12C [pregnenolone]
inactive: 1 nM -0.59% | 8.33 nM 3.91% | 100 nM -5.44% | 833.33 nM -1.71% | 10000 nM -3.04%

Oc1nc(O)c2cn[nH]c2n1 [oxypurinol]
inactive: 1 nM -1.15% | 8.33 nM -1.53% | 100 nM -2.43% | 833.33 nM -2.52% | 10000 nM 1.11%

CCn1ccnc1CC1COc2ccccc2O1 (stereo not given) [imiloxan]
inactive: 1 nM 2% | 8.33 nM -0.87% | 100 nM -0.32% | 833.33 nM 4.69% | 10000 nM -0.13%

C/C(=C\c1csc(C)n1)[C@@H]1C[C@@H]2O[C@]2(C)CCC[C@H](C)[C@H](O)[C@@H](C)C(=O)C(C)(C)[C@@H](O)CC(=O)N1 [ixabepilone]
inactive: 1 nM -3.63% | 8.33 nM 0.38% | 100 nM -5.48% | 833.33 nM -6.58% | 10000 nM -2.57%

OC[C@H]1O[C@@H](OCCc2ccc(O)cc2)[C@H](O)[C@@H](O)[C@@H]1O [salidroside]
inactive: 1 nM -0.77% | 8.33 nM 0.23% | 100 nM -0.6% | 833.33 nM 0.45% | 10000 nM -0.54%

O=C(OCCO)c1ccccc1O [2-hydroxyethyl-salicylate]
inactive: 1 nM 0.19% | 8.33 nM 1.56% | 100 nM -0.09% | 833.33 nM 0.15% | 10000 nM -2.92%

CC1COc2c(N3CCN(C)CC3)c(F)cc3c(=O)c(C(=O)O)cn1c23 (stereo not given) [ofloxacin]
inactive: 1 nM 1.97% | 8.33 nM 0.365% | 100 nM 0.065% | 833.33 nM -0.975% | 10000 nM 1.25%

CO/N=C(\C(=O)N[C@@H]1C(=O)N2C(C(=O)[O-])=C(C[N+]3(C)CCCC3)CS[C@H]12)c1csc(N)n1 [cefepime]
inactive: 1 nM 0.86% | 8.33 nM 1.89% | 100 nM 2.66% | 833.33 nM 3.19% | 10000 nM 1.42%

COc1cc(Br)c(S(=O)(=O)Nc2ccc(C(F)(F)F)c(O[C@@H]3CCN(C)C3)c2)cc1OC
inactive: 1 nM 1.05% | 8.33 nM 2.6% | 100 nM -1.36% | 833.33 nM -0.46% | 10000 nM -2.24%

CSCC[C@H](NC(=O)[C@H](CC(C)C)NC(=O)CNC(=O)[C@H](Cc1ccccc1)NC(=O)[C@H](Cc1ccccc1)NC(=O)[C@H](CCC(N)=O)NC(=O)[C@H](CCC(N)=O)NC(=O)[C@@H]1CCCN1C(=O)[C@H](CCCCN)NC(=O)[C@@H]1CCCN1C(=O)[C@@H](N)CCCN=C(N)N)C(N)=O [substance-P]
inactive: 1 nM -5.5% | 8.33 nM -11.3% | 100 nM -9.37% | 833.33 nM -10.4% | 10000 nM -5.64%

CN1CCN(CCCCN2C(=O)CN(/N=C/c3ccc(-c4ccc(Cl)cc4)o3)C2=O)CC1 [azimilide]
inactive: 1 nM 0.53% | 8.33 nM 0.51% | 100 nM 2.48% | 833.33 nM 0.41% | 10000 nM -1.08%

Cc1ccc(/C=C2/C(=O)C3(C)CCC2C3(C)C)cc1 (stereo not given) [3-(4-methylbenzylidene)camphor]
inactive: 1 nM 0.22% | 8.33 nM 0.95% | 100 nM 2.26% | 833.33 nM 0.01% | 10000 nM 0.05%

Cc1n[nH]c2ccc(-c3cncc(OC[C@@H](N)Cc4ccccc4)c3)cc12
inactive: 1 nM 1.18% | 8.33 nM 0.14% | 100 nM 4.58% | 833.33 nM 4.63% | 10000 nM -13.2%

CC(C)=CCC/C(C)=C/CC/C(C)=C/CSc1ccccc1C(N)=O [farnesyl-thiosalicylic-acid-amide]
inactive: 1 nM -1.77% | 8.33 nM -2.42% | 100 nM -3.06% | 833.33 nM -5.68% | 10000 nM -2.46%

Nc1ccn([C@H]2CC[C@@H](CO)O2)c(=O)n1 [zalcitabine]
inactive: 1 nM -0.47% | 8.33 nM -1.89% | 100 nM -4.07% | 833.33 nM -2.84% | 10000 nM -0.03%

O=C(C[S+]([O-])C(c1ccccc1)c1ccccc1)NO (stereo not given) [adrafinil]
inactive: 1 nM -1.03% | 8.33 nM -1.5% | 100 nM -3.32% | 833.33 nM 1.58% | 10000 nM -1.53%

COCCOC(=O)C1=C(C)NC(C)=C(C(=O)OC/C=C/c2ccccc2)C1c1cccc([N+](=O)[O-])c1 (stereo not given) [cilnidipine]
inactive: 1 nM -1.01% | 8.33 nM -0.52% | 100 nM 0.89% | 833.33 nM 0.38% | 10000 nM 7.9%
